This note sets out measurements from PubChem BioAssay AID588827 (Broad Institute, 2011).

Among all 2,400 compounds or so, about 20 (0.8%) were called active. Another 19% or so got no clear call; they are omitted. These entries were drawn from the full list. Results with a measured potency or affinity are listed apart. Unmarked numbers belong to inactive results.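 The calls were made as follows: active = fitted half-maximal concentration for signal decrease at or below twice the top tested dose, in every repeat run; inconclusive = repeat runs disagree, or flat partial inhibition, or poor fit; inactive = all runs flat, wrong-direction or potency beyond limit.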

This test is described as follows: decrease of heat-induced HSF-1 GFP reporter, dose response, NIH3T3 R4 cells, GFP/RFP, cherry-pick, set 4 (AID 588827).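 Also: 0% = neutral control wells and -100% = didemnin B at 400 nM.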 The note with it: NIH3T3 R4 HSF-1 GFP reporter, heat shock, 48 h; series mostly up to 19.5 µM; activity change, negative = inhibition: at the top concentration.
With `COc1ccc(C(=O)N2CCN=C2SCc2cccnc2)cc1OC`, the “activity change, negative = inhibition” value is 3.94%.
Then `COc1ccc(NC(C)=O)cc1NC(=O)CN1CCN(CC(=O)Nc2ccccc2Cl)CC1`, with -18.4%; and `CC1(C)CC(=O)C2=C(C1)N(Cc1ccccc1)C(=O)C2(NC(=O)C(C)(C)C)C(F)(F)F` (stereo not given), with 1.22%; and `Cc1ccc(C(=O)CSc2cnc3ccccc3n2)cc1C`, with -15.7%.
Then `C/C(=N\NC1=NCCN1)c1ccc(N)c([N+](=O)[O-])c1`, with -5.31%; and `Cc1ccc(OCC(=O)Nc2ccccc2C(=O)N2CCCCC2)cc1`, with -11.1%; and `CCN(CC)S(=O)(=O)c1cccc(NC(=O)CCNC(=O)NC23CC4CC(CC(C4)C2)C3)c1`, with -25.2%.
In the case of `Cc1cccc(CS(=O)(=O)Cc2ccc(C(=O)NCc3cccs3)o2)c1` it was -20.7%.
`CC(C)OCCCn1c(NN)nc2ccccc2c1=O`: the “activity change, negative = inhibition” value was -8.01%.
Then `COc1nc(N)c(C#N)c(-c2ccc(N(C)CCC#N)cc2)c1C#N`, with -15.4%; and `CCCSc1nnc(CNS(=O)(=O)c2ccc(C)cc2)n1C`, with 15.3%; and `Cc1ccc(CSCC(=O)N(C)CC(=O)Nc2ccc(C)cc2)cc1`, with -13.1%.
In the case of `COc1ccc(O)c(-c2c(-c3ccc(Cl)cc3)n[nH]c2C)c1` it was -9.04%; in that of `COc1ccc(NCc2nnc(SCC(=O)Nc3cc(C(F)(F)F)ccc3Cl)o2)cc1`, -17.5%; in that of `O=C(CCCc1nc(-c2ccccc2Cl)no1)NC1CCCC1`, 8.17%.
Then `COc1ccc(CC(C)Nc2cccc(SC)c2)cc1` (stereo not given), with -7.7%; and `O=C(CN(Cc1ccccc1Cl)S(=O)(=O)c1ccc(Cl)cc1)N/N=C/c1ccc(C(=O)O)cc1`, with 2.93%; and `Cc1ccc(N=Nc2ccc3ccccc3c2O)cc1`, with 6.26%.
Consider `C=CCn1c(=NC(=O)C2CC2)sc2cc(NC(C)=O)ccc21`, for which the “activity change, negative = inhibition” value is 2.06%.
On to `CCCCNC(=O)C(=O)N/N=C/c1ccc(C(=O)OC)cc1`, for which the “activity change, negative = inhibition” value is -8.74%.
In the case of `O=c1cc(-c2ccccc2)c2ccc(O)cc2o1` it was -13%.
In the case of `CC(=O)c1ccc(NC(=O)C2CCN(S(=O)(=O)c3cccc4cccnc34)CC2)cc1`, the “activity change, negative = inhibition” value was -9.15%.
For the molecule `COc1ccc(NC(=S)Nc2ccc(F)cc2)c(OC)c1`, the “activity change, negative = inhibition” value was -12.6%.
In the case of `O=C(CSc1ccc(Br)cc1)Nc1ccccc1N1CCOCC1` it was -9.45%; in that of `COc1cc(C(=O)N2CCSCC2)ccc1OC1CCN(C(C)=O)CC1`, -1.88%; in that of `COc1ccccc1Oc1ccc2c(c1)C(=O)N(c1ccc(Br)c3cccnc13)C2=O`, -24.3%.
Then `Cc1c(Cl)cccc1NC(=O)Nc1cnccn1`, with -29.6%; and `CCN(CC)c1ccc(CNc2nc3ccccc3n2CCN2CCOCC2)cc1`, with -31.2%.
In the case of `CN(C(=O)c1ccc2c(c1)SC1=NS(=O)(=O)CCN12)C(c1ccccc1)c1ccccc1` it was 4.39% [at 10 µM].
Regarding `O=c1o[nH]c(-c2ccccc2)c1-c1ccccc1`, the “activity change, negative = inhibition” value is 5.38%.
Then `O=C(Nc1cccc(Cl)c1)N1CCOCC1`, with -24.5%; and `CCOC(=O)C1(Cc2ccc(OC)cc2)CCN(C(=O)c2csc(C)n2)CC1`, with -3.83%.
Then `Cc1ccccc1-c1nc2sc3c(c2c(=O)n1N)CCCC3`, with -10.4%; and `Cn1c(=O)cc(SCC(=O)N2CCN(C(=O)c3ccco3)CC2)c2ccccc21`, with -11.5%; and `Cc1[nH]c2ccccc2c1C(C[N+](=O)[O-])c1cccs1` (stereo not given), with -1.12%.
Then `COc1cccc(-c2cc3nc4c(c(NCC(C)(C)CN(C)C)n3n2)CCCC4)c1`, with -15.6%.
`CCOc1ccc(NC(=O)C2CCCN(c3nn4c(=O)cc(C)nc4s3)C2)cc1` (stereo not given): the “activity change, negative = inhibition” value was 9.81%.
In the case of `Cc1ccc2nc(-c3ccccc3NC(=O)CCC(=O)O)c(=O)[nH]c2c1` it was 11.3%; in that of `N#CC1=C(N)Oc2cc(N)ccc2C1c1ccccc1Cl` (stereo not given), -13.4%.
With `Cc1cc(Nc2ccc3c(c2)OCCO3)c2cc(Cl)ccc2n1`, the “activity change, negative = inhibition” value is -28.1%.
Regarding `CCn1nc(C)c(/C=N/NC(=O)c2c[nH]c3ccccc23)c1C`, the “activity change, negative = inhibition” value is 4.32%.
Then `N#Cc1c(N)nc(SCc2ccncc2)c(C#N)c1-c1cccs1`, with -23%; and `CCOc1ccc(N(CC(=O)NC2CCCCC2)C(=O)CCC(=O)Nc2nc(C)cs2)cc1`, with -1.1%; and `CCSc1nnc(-c2ccc(S(=O)(=O)NCc3cccs3)cc2)o1`, with -22.9%.
As to `O=C(c1cc2c(s1)-c1ccccc1OC2)N1CCN(c2ccccc2)CC1`, the “activity change, negative = inhibition” value is -1.28%.
In the case of `Cc1cc(/C=C2/C(=O)NN(c3ccccc3)C2=O)c(C)n1-c1ccc(O)cc1` it was -1.39%; in that of `C/C(=N\Nc1nncc2ccccc12)c1ccc(Cl)c([N+](=O)[O-])c1`, 4.2%; in that of `Cc1cc(Cl)ccc1OCCCC(=O)N1CCOCC1`, 4.58%.
Then `CCC(NC(=S)NC1CCCCC1)c1ccccc1` (stereo not given), with 3.39%; and `CCN(CC(=O)Nc1c(F)cccc1F)C(=O)Cc1n[nH]c(=O)c2ccccc12`, with -8.1%.
Then `COC(=O)C1=C(C)N(CCCC(=O)O)C(=O)NC1c1ccc(C#N)cc1` (stereo not given), with -11.5%; and `O=C(CN1CCCCC1)Nc1cccc2c1OCO2`, with -20.8%.
As for `CC(CN1CCOCC1)OC(=O)C(c1ccccc1)c1ccccc1` (stereo not given), the “activity change, negative = inhibition” value was 3.47%.
Then `O=C(O)CSCC(=O)Nc1ccc(C2CCCCC2)cc1`, with -19.7%; and `Cc1ccnc(NC(c2ccsc2)c2ccc3ccc(C)nc3c2O)c1` (stereo not given), with 77.1%.
